{"source": "paper PMC4336329", "about": "(PLoS ONE, 2015)", "note": "Screen size: about 310,000 compounds; about 14,000 (4.5%) showed an effect of 50% or more. The effect is printed as a negative number. Many of the other results were omitted from the sample, so strong results are more common in it than they were.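 Further: peak tail current of the secondary pulse compared with the same well before compound.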"}
{"target": "human ether-à-go-go-related gene (hERG) potassium channel (human, UniProt Q12809)", "sequence (Q12809 whole entry, looked up)": "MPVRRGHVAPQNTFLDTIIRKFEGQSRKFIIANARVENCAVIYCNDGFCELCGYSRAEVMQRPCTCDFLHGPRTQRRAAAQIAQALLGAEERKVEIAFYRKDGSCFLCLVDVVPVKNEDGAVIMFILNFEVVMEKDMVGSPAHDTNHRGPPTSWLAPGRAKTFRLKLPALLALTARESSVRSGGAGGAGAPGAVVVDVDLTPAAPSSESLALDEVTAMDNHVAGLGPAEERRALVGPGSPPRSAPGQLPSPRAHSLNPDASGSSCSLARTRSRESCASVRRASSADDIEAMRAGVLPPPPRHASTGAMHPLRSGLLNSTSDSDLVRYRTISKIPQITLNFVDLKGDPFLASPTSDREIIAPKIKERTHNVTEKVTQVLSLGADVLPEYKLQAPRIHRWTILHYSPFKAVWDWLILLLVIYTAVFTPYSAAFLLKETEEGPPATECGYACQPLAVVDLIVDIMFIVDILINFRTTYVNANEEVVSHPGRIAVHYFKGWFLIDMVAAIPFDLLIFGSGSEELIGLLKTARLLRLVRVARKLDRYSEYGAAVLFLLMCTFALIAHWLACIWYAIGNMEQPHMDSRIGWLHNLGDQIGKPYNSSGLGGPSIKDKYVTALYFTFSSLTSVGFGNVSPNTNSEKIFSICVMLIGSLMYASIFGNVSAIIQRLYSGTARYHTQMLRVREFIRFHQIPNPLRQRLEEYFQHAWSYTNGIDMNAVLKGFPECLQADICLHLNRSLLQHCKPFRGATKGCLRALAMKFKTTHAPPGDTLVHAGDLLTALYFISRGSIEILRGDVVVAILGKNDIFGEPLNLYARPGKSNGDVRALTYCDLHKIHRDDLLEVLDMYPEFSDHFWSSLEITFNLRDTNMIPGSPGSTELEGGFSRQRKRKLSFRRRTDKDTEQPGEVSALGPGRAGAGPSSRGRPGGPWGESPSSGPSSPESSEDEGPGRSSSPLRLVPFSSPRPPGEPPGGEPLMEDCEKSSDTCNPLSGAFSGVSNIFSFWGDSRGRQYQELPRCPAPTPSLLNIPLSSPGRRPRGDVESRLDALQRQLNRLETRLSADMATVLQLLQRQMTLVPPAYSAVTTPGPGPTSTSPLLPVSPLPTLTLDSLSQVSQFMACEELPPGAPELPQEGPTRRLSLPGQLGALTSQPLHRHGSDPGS", "test": "primary screen, population patch clamp on CHO cells stably expressing hERG; higher = less effect of the substance", "units": {"hERG current change (%, negative = inhibition) at 10uM": "%"}}
{"smiles": "C/C(=C1/SC(=S)N(CCC(=O)O)C1=O)c1ccc(O)cc1", "hERG current change (%, negative = inhibition) at 10uM": 9.74}
{"smiles": "O=C(CCOc1ccccc1)N1CCN(S(=O)(=O)c2cccs2)CC1", "hERG current change (%, negative = inhibition) at 10uM": -9.15}
{"smiles": "CSc1ccc(S(=O)(=O)NCC(=O)OCC(=O)NCc2ccco2)cc1[N+](=O)[O-]", "hERG current change (%, negative = inhibition) at 10uM": -61.7}
{"smiles": "OCC1(CCc2ccccc2)CCN(Cc2ccccc2Cl)CC1", "hERG current change (%, negative = inhibition) at 10uM": -86}
{"smiles": "COc1ccc(-c2nc(C(=O)NCCCN3CCOCC3)cc3c2[nH]c2ccccc23)cc1OC", "hERG current change (%, negative = inhibition) at 10uM": -72.2}
{"smiles": "O=C(NC1CCCC1)C(c1cccnc1)N(C(=O)c1csnn1)C1CCCC1", "note": "(centres unmarked)", "hERG current change (%, negative = inhibition) at 10uM": 13}
{"smiles": "COc1ccc(Oc2nccc(OC)c2C#N)cc1", "hERG current change (%, negative = inhibition) at 10uM": -0.188}
{"smiles": "COc1ccccc1NC(=O)CN1CCN(Cc2ccccc2)CC1", "hERG current change (%, negative = inhibition) at 10uM": -67.6}
{"smiles": "O=C(CCC(=O)c1ccc(Oc2ccccc2)cc1)Nc1ccc(Cl)cc1Cl", "hERG current change (%, negative = inhibition) at 10uM": 5.46}
{"smiles": "Clc1ccc(Cc2ccccc2)nn1", "hERG current change (%, negative = inhibition) at 10uM": 4.59}
{"smiles": "CC(NC(=O)CCC(=O)NCc1ccc(F)cc1)c1ccccc1", "note": "(centres unmarked)", "hERG current change (%, negative = inhibition) at 10uM": 13.3}
{"smiles": "CCCN1CCCc2ccccc21.Cl", "hERG current change (%, negative = inhibition) at 10uM": 7.61}
{"smiles": "CC(C)CC(=O)Nc1ccccc1-c1nnn(CC(=O)N2CCOCC2)n1", "hERG current change (%, negative = inhibition) at 10uM": -2.78}
{"smiles": "CCN(CC(=O)Nc1c(C(=O)OC)[nH]c2ccc(C)cc12)c1ccc2c(c1)OCO2", "hERG current change (%, negative = inhibition) at 10uM": 2.19}
{"smiles": "COc1ccc(CN(C)CC2CCCN(CCc3ccc(F)cc3)C2)cc1OC", "note": "(centres unmarked)", "hERG current change (%, negative = inhibition) at 10uM": -64.8}
{"smiles": "O=C(CCC(=O)c1ccc[nH]1)c1ccc(Cl)cc1", "hERG current change (%, negative = inhibition) at 10uM": -5.4}
{"smiles": "CN1CCN(c2ccc(C(N)=O)cc2[N+](=O)[O-])CC1", "hERG current change (%, negative = inhibition) at 10uM": 7.57}
{"smiles": "CC(=O)COc1ccc2c(-c3ccccc3)cc(=O)oc2c1", "hERG current change (%, negative = inhibition) at 10uM": -1.91}
{"smiles": "O=C(CCCN1C(=O)/C(=C/c2cccs2)SC1=S)NNC(=O)c1ccccc1O", "hERG current change (%, negative = inhibition) at 10uM": 4.76}
{"smiles": "Cc1ccc(NC(=O)C2CCCN(C3=NS(=O)(=O)c4ccccc43)C2)c(O)c1", "note": "(centres unmarked)", "hERG current change (%, negative = inhibition) at 10uM": -33.6}
{"smiles": "CCOC(=O)c1c(NC(=O)Nc2ccc(C)cc2)sc2c1CCN(C)C2", "hERG current change (%, negative = inhibition) at 10uM": -47.6}
{"smiles": "COc1ccc2[nH]c(CN3CCC(n4nccc4NC(=O)C4CC4)CC3)c(C)c2c1", "hERG current change (%, negative = inhibition) at 10uM": -63.3}
{"smiles": "Cc1cc(OCC(=O)N2C[C@H]3C[C@@H](C2)c2cccc(=O)n2C3)c2c(C)cc(=O)oc2c1", "hERG current change (%, negative = inhibition) at 10uM": 10.3}
{"smiles": "O=C(CCO)c1ccc(O)cc1", "hERG current change (%, negative = inhibition) at 10uM": 10.6}
{"smiles": "O=C(NCC(O)c1ccccc1)c1cccc(S(=O)(=O)N2CCOCC2)c1", "note": "(centres unmarked)", "hERG current change (%, negative = inhibition) at 10uM": -18.1}
{"smiles": "CC(=O)N1CCN(Cc2nc3cc(NC(=O)c4ccccc4)ccc3n2C)CC1", "hERG current change (%, negative = inhibition) at 10uM": 15.8}
{"smiles": "CN1CCN(c2ccc(NC(=O)c3ccc([N+](=O)[O-])o3)cc2Cl)CC1", "hERG current change (%, negative = inhibition) at 10uM": -57.3}
{"smiles": "NC(=O)CC(NC(=O)Cc1ccc(Br)cc1)c1ccc(N2CCc3ccccc3C2)c([N+](=O)[O-])c1", "note": "(centres unmarked)", "hERG current change (%, negative = inhibition) at 10uM": -2.08}
{"smiles": "Cc1cccn2c(=O)c3cc(C(=O)NCc4ccco4)c(=N)n(CCc4ccccc4)c3nc12", "hERG current change (%, negative = inhibition) at 10uM": -76.5}
{"smiles": "CCOC(=O)CNC(=S)N(Cc1cccs1)C1CCCC1", "hERG current change (%, negative = inhibition) at 10uM": -5.82}
{"smiles": "O=C(NCCCc1ccccc1)c1ccc(CS(=O)Cc2ccccc2Cl)o1", "note": "(centres unmarked)", "hERG current change (%, negative = inhibition) at 10uM": -76.2}
{"smiles": "CCNC(=O)C(C)Oc1ccc(Cl)cc1Cl", "note": "(centres unmarked)", "hERG current change (%, negative = inhibition) at 10uM": 9.68}
{"smiles": "CCOc1ccccc1C(=O)OCC(=O)NCC1CCCCC1", "hERG current change (%, negative = inhibition) at 10uM": -7.31}
{"smiles": "Cc1cc(C)cc(-n2ccnc2SCC(=O)Nc2ccc3c(c2)OCCO3)c1", "hERG current change (%, negative = inhibition) at 10uM": -14.2}
{"smiles": "CCOc1ccc(N2C(=O)CC(N3CCc4ccccc43)C2=O)cc1", "note": "(centres unmarked)", "hERG current change (%, negative = inhibition) at 10uM": -3.24}
{"smiles": "CCCC(=O)n1nc(-c2cccnc2)nc1N", "hERG current change (%, negative = inhibition) at 10uM": -27.1}
{"smiles": "NC(=O)NOCc1ncc(C(F)(F)F)cc1Cl", "hERG current change (%, negative = inhibition) at 10uM": 10.4}
{"smiles": "O=C(CN1CCC(C(O)(c2ccccc2)c2ccccc2)CC1)Nc1ccccc1", "hERG current change (%, negative = inhibition) at 10uM": -42.1}
{"smiles": "CCN(CC)CCCOc1ccc(Cl)c(Cl)c1", "hERG current change (%, negative = inhibition) at 10uM": -60.5}
{"smiles": "CCc1nn(CC(=O)NCCCN(CC)c2cccc(C)c2)c(=O)c2cc3occc3n12", "hERG current change (%, negative = inhibition) at 10uM": -16.3}
{"smiles": "COc1ccc(-n2ncc3c2CC(C)(C)CC3NC(=O)CCn2cncn2)cc1", "note": "(centres unmarked)", "hERG current change (%, negative = inhibition) at 10uM": -42.2}
{"smiles": "COc1cccc(C(=O)C2CCCN(Cc3cccc(OCCO)c3)C2)c1", "note": "(centres unmarked)", "hERG current change (%, negative = inhibition) at 10uM": -48.7}
{"smiles": "CN(C)CCN(C(=O)c1ccc(Br)s1)c1nc2cc3c(cc2s1)OCCO3.Cl", "hERG current change (%, negative = inhibition) at 10uM": -4.91}
{"smiles": "O=C(NC1CCCC1)C(c1ccncc1)N(C(=O)c1csnn1)c1cccc(F)c1", "note": "(centres unmarked)", "hERG current change (%, negative = inhibition) at 10uM": 17.2}
{"smiles": "Cc1cc(C)nc(N/N=C/c2cn[nH]c2-c2ccc(F)cc2)n1", "hERG current change (%, negative = inhibition) at 10uM": 8.66}
{"smiles": "CCNCc1cc(Br)c(OCC(=O)Nc2ccccc2)c(OC)c1.Cl", "hERG current change (%, negative = inhibition) at 10uM": -19.8}
{"smiles": "COc1ccc(-c2nc3cccc(C)n3c2NCC2CCCO2)cc1O.Cl", "note": "(centres unmarked)", "hERG current change (%, negative = inhibition) at 10uM": -5.6}
{"smiles": "Cc1cccc(C)c1NC(=O)CSc1nnc(Cn2nnc(-c3ccccc3)n2)n1-c1ccccc1", "hERG current change (%, negative = inhibition) at 10uM": -22.3}
{"smiles": "CCNC(=S)N1CCN(C(=O)c2ccco2)CC1", "hERG current change (%, negative = inhibition) at 10uM": 5.8}
{"smiles": "CCOC(=O)c1sc(NC(=O)CSc2ncn(-c3ccccc3)n2)nc1C", "hERG current change (%, negative = inhibition) at 10uM": 7.23}
{"smiles": "CCC(C)NC(=O)CSc1c2c(nc3ccccc13)CCCC2", "note": "(centres unmarked)", "hERG current change (%, negative = inhibition) at 10uM": -7.98}
{"smiles": "CCOC(=O)CSc1nnc(CNC(=O)c2ccccc2OC)n1-c1ccc(OC)cc1", "hERG current change (%, negative = inhibition) at 10uM": -28.8}
{"smiles": "O=C(C1=C[C@H](c2ccc(C(F)(F)F)cc2)C[C@H](OCc2ccc(CO)cc2)O1)N1CCCCCCC1", "hERG current change (%, negative = inhibition) at 10uM": -17.7}
